Results on 37 compounds are retold here after PubChem BioAssay (NCI).

Compounds without any hit were thinned out: in the full panel of roughly 83,000, 20% have a hit.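 Single-dose data. Exposure time 48 hours. Values below 10 considered active.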 Values without a mark were called inactive. Calls of active or inactive are those of the source.

For one assay, the system named is T-47D breast. Kind of assay: NCI-60 one-dose screen, 48 h (100 = growth as untreated, 0 = no growth, -100 = all killed). The note with it: 10 µM unless noted.
In the case of `NC(CCl)=NCC12CC3CC(CC(C3)C1)C2`, the growth was 15.7%.
With `C=CCc1cc(OC)c(O)c(OC)c1`, the growth is 83.7%.
Still for that read-out and setting: then `O=C(O)CC1=CCCCC1`, with 109%.
The same measure, in the same setting: with `COC(=O)C1=C(C)C(=O)CC1` the figure was 127%.
`O=C(c1cccc(C(=O)c2ccc3c4c(cccc24)C(=O)N(c2ccccc2)C3=O)c1)c1ccc2c3c(cccc13)C(=O)N(c1ccccc1)C2=O`: the growth is 76.3%.
For the compound `O=c1n(CC2CO2)c(=O)n(CC2CO2)n1CC1CO1` (centres undefined), the growth is 52.4%.
Same read-out and setting: with `CCCC1OC(c2ccco2)OCC1CC` (centres undefined) the figure was 103%; with `COc1cc2c(c(OC)c1OC)-c1ccc(SC)c(=O)cc1[C@@H](NC1OC(CO)C(O)C(O)C1O)CC2` (some centres undefined), 52.5%.
As to `ClCC(Cl)C1CCC(Cl)C(Cl)C1` (centres undefined), the growth was 100%.
As to `O=C(O)c1c[nH]c2ccccc2c1=O`, the growth is 89.5%.
For the compound `O=C(O)c1cccc(-n2ncc(Cl)c(Cl)c2=O)c1`, the growth is 102%.
On to `S=c1nc2[nH]c3ccccc3c2n[nH]1`, for which the growth was 88.2%.
On the same count and under the same terms, with `NCCCN1CCCC1=O` the figure was 115%; with `O=S(=O)(O)c1cccc2cccnc12`, 106%; with `CC(=O)OCC1CCC(COC(C)=O)CC1` (centres undefined), 93%.
In the case of `CC1CCC(C(C)(C)[N+](C)(C)C)CC1` (centres undefined), the growth was 98.8%.
For `O=C(CCCl)OCCOc1ccccc1`, the growth is 96%.
On the same count and under the same terms, then `CC(=O)Nc1ccc(/C=C2\SC(=S)N(/C=C(\C(C)=O)C(N)=O)C2=O)cc1`, with 87.5%.
For the compound `CC(=O)Nc1ccc(O)c(C)c1`, the growth was 95.9%.
As to `CSc1nsc(N)n1`, the growth was 98.8%.
In the case of `ON1CCCC1`, the growth was 98.6%.
For `CC(C)(C)CC1(C)NC(=O)NC1=O` (centres undefined), the growth is 108%.
Consider `CC(=O)O[C@H]1CC[C@]2(C)C3=C(C(=O)C[C@H]2C1(C)C)[C@]1(C)CC[C@H]([C@H](C)CCC(=O)O)[C@@]1(C)CC3=O`, for which the growth was 91.5%.
`COc1cccc(C(=O)NNC(=O)c2cccc3ccccc23)c1`: the growth was 95.4%.
Still for that read-out and setting: then `Cc1c(-c2ccc(C3CCCCC3)cc2)nc2ccc(F)cc2c1C(=O)O`, with 66.1%; and `Cc1onc(-c2c(F)cccc2Cl)c1-c1ncc(-c2ccc(Br)cc2)o1`, with 29.6%.
Same read-out and setting: with `CC(=O)/C(C)=N\OC(=O)Nc1ccccc1` the figure was 94.4%.
Still for that read-out and setting: then `O=C(O)c1cc(I)ccc1O`, with 112%.
As to `O=C(OC1CCCC1)c1ccccc1Cl`, the growth was 96%.
Take `COC(=O)c1ccccc1C(=O)c1c(C)cc(C)cc1C`: the growth was 88.8%.
Regarding `CCCCOC(=O)c1ccc(NC(=O)CCl)cc1`, the growth was 47.2%.
On the same count and under the same terms, with `CCOC(=O)/C(O)=C(\C=N\C(=S)Nc1ccc(Cl)c(Cl)c1)C(=O)OCC` the figure was 58.3%; with `Cc1ccccc1CC(N)C(=O)O` (centres undefined), 103%; with `CC1(C)OC2C(CO)OC(n3ccc(=O)[nH]c3=O)C2O1` (centres undefined), 89.4%.
With `ClCC(Cl)[C@@H]1CC2C=CC1C2` (some centres undefined), the growth is 98.8%.
For `O=C(CCl)Nc1ccccc1SCc1cc(Cl)cc2c1OCOC2`, the growth is 55.9%.
Turning to `CCCCN(C(=O)CC)c1ccccc1`, the growth was 110%.

In the next assay the test system is BT-549 breast. The assay is described as above. The note with it: 10 µM unless noted.
As to `NC(CCl)=NCC12CC3CC(CC(C3)C1)C2`, the growth is 1.18% (active).
`C=CCc1cc(OC)c(O)c(OC)c1`: the growth was 106%.
Consider `O=C(O)CC1=CCCCC1`, for which the growth is 96.1%.
As to `COC(=O)C1=C(C)C(=O)CC1`, the growth was 114%.
For `O=C(c1cccc(C(=O)c2ccc3c4c(cccc24)C(=O)N(c2ccccc2)C3=O)c1)c1ccc2c3c(cccc13)C(=O)N(c1ccccc1)C2=O`, the growth was 104%.
With `O=c1n(CC2CO2)c(=O)n(CC2CO2)n1CC1CO1` (centres undefined), the growth is 54.4%.
With `CCCC1OC(c2ccco2)OCC1CC` (centres undefined), the growth is 98.3%.
With `COc1cc2c(c(OC)c1OC)-c1ccc(SC)c(=O)cc1[C@@H](NC1OC(CO)C(O)C(O)C1O)CC2` (some centres undefined), the growth was 14.9%.
Consider `ClCC(Cl)C1CCC(Cl)C(Cl)C1` (centres undefined), for which the growth is 103%.
With `O=C(O)c1c[nH]c2ccccc2c1=O`, the growth is 101%.
Regarding `O=C(O)c1cccc(-n2ncc(Cl)c(Cl)c2=O)c1`, the growth was 105%.
As to `S=c1nc2[nH]c3ccccc3c2n[nH]1`, the growth is 102%.
On to `NCCCN1CCCC1=O`, for which the growth is 110%.
In the case of `O=S(=O)(O)c1cccc2cccnc12`, the growth is 121%.
As for `CC(=O)OCC1CCC(COC(C)=O)CC1` (centres undefined), the growth was 112%.
As to `CC1CCC(C(C)(C)[N+](C)(C)C)CC1` (centres undefined), the growth is 92.6%.
Turning to `O=C(CCCl)OCCOc1ccccc1`, the growth is 116%.
As for `CC(=O)Nc1ccc(/C=C2\SC(=S)N(/C=C(\C(C)=O)C(N)=O)C2=O)cc1`, the growth was 92.3%.
Same read-out and setting: with `CC(=O)Nc1ccc(O)c(C)c1` the figure was 112%.
On the same count and under the same terms, with `CSc1nsc(N)n1` the figure was 100%; with `ON1CCCC1`, 96.7%.
Same read-out and setting: then `CC(C)(C)CC1(C)NC(=O)NC1=O` (centres undefined), with 119%; and `CC(=O)O[C@H]1CC[C@]2(C)C3=C(C(=O)C[C@H]2C1(C)C)[C@]1(C)CC[C@H]([C@H](C)CCC(=O)O)[C@@]1(C)CC3=O`, with 93.9%; and `COc1cccc(C(=O)NNC(=O)c2cccc3ccccc23)c1`, with 110%.
For the compound `Cc1c(-c2ccc(C3CCCCC3)cc2)nc2ccc(F)cc2c1C(=O)O`, the growth was 65.2%.
Regarding `Cc1onc(-c2c(F)cccc2Cl)c1-c1ncc(-c2ccc(Br)cc2)o1`, the growth is 40.7%.
`CC(=O)/C(C)=N\OC(=O)Nc1ccccc1`: the growth is 101%.
As to `O=C(O)c1cc(I)ccc1O`, the growth is 85.9%.
As to `O=C(OC1CCCC1)c1ccccc1Cl`, the growth was 104%.
`COC(=O)c1ccccc1C(=O)c1c(C)cc(C)cc1C`: the growth was 106%.
Regarding `CCCCOC(=O)c1ccc(NC(=O)CCl)cc1`, the growth was 47.5%.
Still for that read-out and setting: then `CCOC(=O)/C(O)=C(\C=N\C(=S)Nc1ccc(Cl)c(Cl)c1)C(=O)OCC`, with 100%; and `Cc1ccccc1CC(N)C(=O)O` (centres undefined), with 106%; and `CC1(C)OC2C(CO)OC(n3ccc(=O)[nH]c3=O)C2O1` (centres undefined), with 104%.
Consider `ClCC(Cl)[C@@H]1CC2C=CC1C2` (some centres undefined), for which the growth was 103%.
On to `O=C(CCl)Nc1ccccc1SCc1cc(Cl)cc2c1OCOC2`, for which the growth was 71.9%.
For the compound `CCCCN(C(=O)CC)c1ccccc1`, the growth was 104%.
